From PubChem BioAssay (NCI)
This is part of a sample that, as a whole, favours compounds with a hit. Of some 83,000 tested, about 20% had one in any assay.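 48-hour exposure, single concentration, 96-well plates; percent growth endpoint where 0 means no net growth. Active: below 10.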 Activity calls are given as the source filed them.

What was measured:
Test in all cases: NCI-60 one-dose screen, 48 h (100 = growth as untreated, 0 = no growth, -100 = all killed)
[1] = test system: SR leukemia; settings: 10 µM unless noted
[2] = test system: RPMI-8226 leukemia; settings: 10 µM
[3] = test system: OVCAR-8 ovarian; settings: 10 µM unless noted
[4] = test system: OVCAR-5 ovarian; settings: 10 µM unless noted
[5] = test system: OVCAR-4 ovarian; settings: 10 µM unless noted
[6] = test system: SK-OV-3 ovarian; settings: 10 µM
[7] = test system: IGROV1 ovarian; settings: 10 µM unless noted
[8] = test system: OVCAR-3 ovarian; settings: 10 µM unless noted
[9] = test system: HS 578T breast; settings: 10 µM unless noted
[10] = test system: NCI/ADR-RES ovarian; settings: 10 µM unless noted
[11] = test system: T-47D breast; settings: 10 µM
[12] = test system: BT-549 breast; settings: 10 µM unless noted
[13] = test system: MDA-MB-435 melanoma; settings: 10 µM unless noted
[14] = test system: SW-620 colon; settings: 10 µM unless noted
[15] = test system: MCF7 breast; settings: 10 µM unless noted
[16] = test system: HCT-116 colon; settings: 10 µM unless noted
[17] = test system: HCC-2998 colon; settings: 10 µM unless noted
[18] = test system: KM12 colon; settings: 10 µM unless noted

Measured: growth

Cc1nn(-c2ccccc2)c2nc3nc4c(c(N)c3c(-c3ccc(Cl)cc3)c12)CCC4
active: [1] -25.9%
inactive: [2] 82.3% | [3] 83% | [4] 93.2% | [5] 101% | [6] 98.6% | [7] 84.5% | [8] 111% | [9] 99.5% | [10] 95.2% | [11] 102% | [12] 114% | [13] 95.1% | [14] 50.8% | [15] 87.5% | [16] 58.2% | [17] 109% | [18] 96.6%

Nc1nc2c(s1)CCc1c-2c(Br)n(Cc2ccccc2)c1Br
inactive: [1] 20.8% | [2] 51.7% | [3] 74.3% | [4] 105% | [5] 81.8% | [6] 108% | [7] 104% | [8] 52.5% | [9] 96.9% | [10] 89.7% | [11] 34.3% | [12] 93.7% | [13] 95.6% | [14] 35.3% | [15] 78.4% | [16] 23.5% | [17] 102% | [18] 108%

CC1(C)N=C(N)N=C(N)N1c1cccc(/C=C/C=C/c2cccc([N+](=O)[O-])c2)c1
inactive: [1] 37% | [3] 84.1% | [4] 44.7% | [5] 65.3% | [6] 83.3% | [7] 35.3% | [8] 30.1% | [9] 95% | [10] 108% | [11] 78.1% | [12] 46.1% | [13] 23.3% | [14] 44.6% | [15] 57.9% | [16] 24.7% | [17] 45.1% | [18] 35.5%
active: [2] 8.42%

COc1nc2c(cc1S(=O)(=O)c1ccccc1)CCc1c-2cnn1-c1cccc(Cl)c1
inactive: [1] 47.4% | [2] 56.6% | [3] 81.8% | [4] 80.1% | [5] 87% | [6] 83.2% | [7] 94.9% | [8] 93.7% | [9] 102% | [10] 89.7% | [11] 59.6% | [12] 80.8% | [13] 63% | [14] 93.7% | [15] 87.5% | [16] 62.9% | [17] 101% | [18] 85.4%

Clc1ccc(C2=NN(c3ccccc3)[C@H](c3cn(-c4ccccc4)nc3-c3ccccc3)C2)cc1
inactive: [1] 118% | [2] 112% | [3] 106% | [4] 97.8% | [5] 105% | [6] 107% | [7] 104% | [8] 113% | [9] 131% | [10] 105% | [11] 112% | [12] 112% | [13] 99.8% | [14] 107% | [15] 97.5% | [16] 90% | [17] 103% | [18] 104%

COc1ccc2c(c1)c(=O)oc1c(C)c(OCC(C)=O)ccc12
inactive: [1] 116% | [2] 92.6% | [3] 96.3% | [4] 86.9% | [5] 93.6% | [6] 110% | [7] 111% | [8] 109% | [9] 33.6% | [10] 97.6% | [11] 104% | [12] 102% | [13] 89.4% | [14] 101% | [15] 101% | [16] 104% | [17] 98.1% | [18] 96.6%

C=CC(=O)N1CC2(CCC(n3nc(-c4ccc(Oc5ccccc5)cc4)c4c(N)ncnc43)CC2)C1
active: [1] -23.2% | [2] -56% | [3] -36.5% | [4] -0.902% | [5] -10.7% | [6] -24.6% | [7] -51.2% | [8] -36.6% | [9] -35.5% | [10] -9.16% | [12] -69.3% | [13] -81.1% | [14] 0.371% | [15] 1.86% | [16] -82.7% | [17] -77.8% | [18] -29.1%
inactive: [11] 14.6%

O=S(=O)(Nc1ncccn1)c1ccc(Nc2ccc3nnc(-c4ccncc4)n3n2)cc1
inactive: [1] 102% | [2] 109% | [3] 103% | [4] 94.3% | [5] 93.8% | [6] 103% | [7] 105% | [8] 104% | [9] 84.3% | [10] 102% | [11] 101% | [12] 106% | [13] 108% | [14] 93% | [15] 104% | [16] 108% | [17] 111% | [18] 101%

COc1ccc(/C=C2\CN(Cc3cn(CCCNc4ccnc5cc(Cl)ccc45)nn3)C/C(=C\c3ccc(OC)cc3)C2=O)cc1
active: [1] -6.55% | [3] 1.09%
inactive: [2] 18% | [4] 120% | [5] 55.1% | [6] 70.7% | [7] 65% | [8] 68.7% | [9] 81.5% | [10] 50.7% | [11] 102% | [12] 44.3% | [13] 60.2% | [14] 46.4% | [15] 43.5% | [16] 44.5% | [17] 95.1% | [18] 45.4%
